# This is a sample that favours compounds with a hit; in the whole collection about 19% have one here.
# DT40 TDP1 CPT: DT40-hTDP1 cell growth loss with CPT | chicken DT40 Tdp1-/-;hTDP1 cells + 20 nM CPT, ATP luminescence, 48 h | Potency, µM (doses to about 46.2 µM), for the others: top-dose activity change, negative = growth inhibition, hits mostly inhibitors | 420,000 tested, 12% active; also: nearly all actives have a fitted effect of over 55% in size
#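 Cell growth measured by CellTiter-Glo luminescence after a minimum 48 h, 37 C compound exposure with 20 nM CPT in Tdp1-knockout DT40 cells stably expressing hTDP1, seeded 400/well; qHTS titration format.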
# KB-V1 cytotox: kills drug-selected multidrug resistant KB-V1 cells; KB-V1 MDR cells viability, CellTiter-Glo, 72 h; Potency, µM (series often up to 46.1 µM), actives largely listed as cytotoxic; 400,000 tested, 3.4% active; also: nearly all actives have a fitted effect of over 60% in size
#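 Following 72 h at 37 degrees C with compound, KB-V1 cell viability was read by CellTiter-Glo luminescence, medium being phenol-red-free DMEM plus 10% FBS; concentration-response parameters came from normalized, curve-fitted qHTS data.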
# HT1080-NT tox: kills 2HG-producing HT-1080-NT fibrosarcoma cells | HT-1080-NT fibrosarcoma viability, CellTiter-Glo ATP luminescence, 48 h | Potency, µM (highest dose often 46.1 µM), without a hit: top-dose activity, negative = less viability, most hits filed as cytotoxic | 360,000 tested, 1.6% active;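 also: NT is the 2HG producing partner of a matched IDH1 knockdown line; 0% = DMSO-treated cells and -100% = media-only wells without cells; nearly all actives have a fitted effect of over 55% in size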
#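 Read-out is CellTiter-Glo luminescence after 10 minutes at room temperature, following 48 hours' compound treatment of HT-1080-NT cells (750 cells/well, RPMI, 5% FBS, 37 degrees C).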
# DT40 TDP1 no CPT: qHTS for Inhibitors of human tyrosyl-DNA phosphodiesterase 1 (TDP1): qHTS in cells in absence of CPT; DT40 Tdp1-/- hTDP1 cells, no CPT, ATP luminescence, 48 h; Potency, µM (top dose mostly 46.2 µM), inactives show at the highest dose activity change, negative = growth inhibition, most hits filed as inhibitors; 420,000 tested, 15% active; AID 686978, 2013; also: nearly all actives have a fitted effect of over 55% in size
#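 Growth kinetics read by CellTiter-Glo luminescence after ≥48 hr at 37 °C. Cells: DT40 Tdp1-/- stably carrying human TDP1, 400 per well, compound exposure in the absence of CPT (DMSO vehicle).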
# KB-3-1 tox: KB-3-1 parental cell cytotoxicity. KB-3-1 viability, CellTiter-Glo ATP luminescence, 72 h. Potency, µM (top dose mostly 46.1 µM), most hits filed as cytotoxic. 400,000 tested, 1.4% active. AID 1347075; also: nearly all actives have a fitted effect of over 60% in size
#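 KB-3-1 cells, DMEM (no phenol red) + 10% FBS; compound by pin transfer, 72 h, 37 °C. Readout: CellTiter-Glo luminescence after 10 min. Data normalized, curve-fitted.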
# HT1080 IDH1KD tx: HT-1080 IDH1 knockdown cell toxicity (counter line); AID 686971; Potency, µM (highest dose often 46.1 µM), for inactives: at the highest dose activity, negative = toxicity, actives largely listed as cytotoxic; 360,000 tested, 2% active; HT-1080 IDH1 knockdown viability, ATP luminescence, 48 h;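 also: 0% = DMSO wells and -100% = cell-free medium wells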
#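 IDH1KD HT-1080 cells, 750/well, RPMI + 5% FBS; compound pinned after 2 h settling; 48 h, 37 °C; CellTiter-Glo luminescence; % activity normalised to DMSO and no-cell wells; curves fitted, classed by r2 and efficacy.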
# * = called active by the depositor; i = inactive; ? = inconclusive; nt = not tested or not shown. Calls follow the shape of the dose curve; as a rule, active = well fitted curve in the direction sought with a large enough effect; inconclusive = small, poorly fitted or top-dose-only effect, or another doubt; inactive = no such curve, though single readings can be large; an effect the other way counts as inactive or inconclusive. Unless noted, % is scaled to controls: 0 for no effect and ±100 for the full control effect; potency is read from the fitted curve at half-maximal effect.
SMILES,DT40 TDP1 CPT,KB-V1 cytotox,HT1080-NT tox,DT40 TDP1 no CPT,KB-3-1 tox,HT1080 IDH1KD tx
C/C(=N\NC(=S)NC1CCCCC1)c1ccc(O)cc1,?,?,-19.3%,16.4µM*,16.4µM*,-8.5%
Nc1nc(Nc2cccc(F)c2)nc2ccccc12,18.4µM*,?,?,18.4µM*,i,?
CCN(c1ccccc1)S(=O)(=O)c1ccc(NC(=O)c2cc(=O)c3ccc(C)c(C)c3o2)cc1,10.3µM*,i,nt,11.6µM*,i,nt
CSc1cccc(Nc2nc3c(S(=O)(=O)c4ccccc4)nnn3c3ccc(Cl)cc23)c1,?,i,nt,?,i,nt
COC(=O)c1cccc2c1-c1ccccc1/C2=N/O,16.4µM*,?,?,13µM*,i,?
COc1ccc2[nH]c(C)c(CCNC(=S)Nc3ccccc3C)c2c1,18.4µM*,i,-2.5%,?,i,-2.3%
CCCNC(=O)C(=O)NCC(c1ccc2c(c1)OCO2)N1CCOCC1 (stereo unspecified),4.6%,i,nt,-5.4%,i,nt
COC(=O)c1cccc(NC(=O)/C=C/c2ccc3c(c2)OCO3)c1,?,?,?,?,5.8µM*,?
CN1C(=O)C(O)(CC(=O)c2cccc(-n3cccc3)c2)c2ccccc21 (stereo unspecified),20.6µM*,i,4.0%,?,i,-0.2%
Cc1ccc(NC(=O)c2sc3ncn(CC(=O)N4CCN(c5ccccn5)CC4)c(=O)c3c2C)cc1Cl,?,i,-10.6%,14.6µM*,i,0.0%
O=S1(=O)c2ccccc2N(Cc2cccc(C(F)(F)F)c2)c2ccccc21,?,i,nt,?,?,nt
COc1ccc(-n2c(=O)c3ccc(C(=O)NCc4ccc(C)cc4)cc3n(CC(=O)Nc3ccc(C)cc3)c2=O)cc1,?,i,nt,20.6µM*,i,nt
Cc1cc(C)n2nc(SCC(=O)N3CCCC3)nc2n1,19.6%,i,2.9%,-16.7%,i,-0.6%
CCCN1C(=O)/C(=C2\SC(N3CCCCC3)=NC2=O)c2ccccc21,?,?,-16.6%,18.4µM*,i,-29.1%
O=C(CSc1nc2ccccc2s1)N1CCCCC1,-4.2%,i,-11.7%,-11.1%,i,17.2%
Cc1cc(C)c(S(=O)(=O)N2CCN(C(=O)c3ccccc3OCc3c(C)noc3C)CC2)c(C)c1,?,7.31µM*,-7.2%,-29.5%,i,-0.4%
Cn1ncc(Cl)c1C(=O)Nc1cccc(Cl)c1,-10.2%,i,-0.8%,-17.3%,?,3.8%
O=C(Nc1ccc(Cl)cc1)C1CCCN(S(=O)(=O)c2ccc3[nH]c(=O)ccc3c2)C1 (stereo unspecified),?,nt,nt,-20.1%,nt,nt
Cc1nn(Cc2ccccc2Cl)c(C)c1NC(=O)c1cc(-c2ccc(F)cc2)on1,?,i,7.4%,-21.3%,i,-2.2%
O=C(NCc1ccc(F)cc1)c1cnc(N2CCOCC2)c2ccccc12,?,i,nt,16.4µM*,i,nt
CC1Cn2c(C(=O)NCc3ccccc3Cl)cc3cccc(c32)S1 (stereo unspecified),?,i,nt,?,i,nt
CC(CCc1ccccc1)NC(=O)COC(=O)c1ccc(NC(N)=O)cc1 (stereo unspecified),-10.7%,i,17.2%,0.1%,i,20.6%
Cc1ccccc1N=C1SC(CC(=O)Nc2ccc3ccccc3c2)C(=O)N1Cc1ccccn1 (stereo unspecified),18.4µM*,20.6µM*,?,20.6µM*,?,-2.8%
COc1cc(CCNC(=O)c2ccc3c(c2)c(C)c(C)n3Cc2cccc(C)c2)cc(OC)c1OC,7.31µM*,i,nt,5.17µM*,i,nt
CCCCc1c(C)[nH]c2nc3ccccc3n2c1=O,1.3%,i,3.0%,1.2%,i,5.1%
SMILES,DT40 TDP1 CPT,KB-V1 cytotox,HT1080-NT tox,DT40 TDP1 no CPT,KB-3-1 tox,HT1080 IDH1KD tx
CC(=O)NCCC(=O)Nc1cccc(S(=O)(=O)N(C)c2ccccc2)c1,-6.9%,i,-5.0%,2.6%,i,3.0%
Cc1c(Cl)cccc1N/C(SCC(=O)N1CCCCCC1)=C(/C#N)c1nc2ccccc2s1,11.6µM*,14.6µM*,0.6%,11.6µM*,20.6µM*,-26.2%
O=C(Oc1cc(=O)oc2c1c(=O)n1c3c(cccc23)CC1)c1ccc(F)cc1,-26.0%,i,-0.4%,23.1µM*,i,15.8%
COc1cccc(CNC(=O)CCCn2nc(C)c3c(C)n(-c4ccccc4)nc3c2=O)c1,?,i,-1.7%,4.4%,i,-2.3%
O=C1C=C(c2ccc(-c3ccccc3)c(F)c2)C[C@@H](c2ccc(Cl)cc2)C1,20.6µM*,i,-1.8%,?,i,-1.9%
O=C(C[n+]1cccc(C(=O)N/N=C/c2ccc(Br)cc2)c1)c1ccccc1,-0.7%,i,-5.0%,-11.1%,i,2.7%
O=C(C[n+]1ccc(C(=O)c2ccccc2)cc1)Nc1ccc(C(F)(F)F)cc1,23.1µM*,i,-25.1%,16.4µM*,i,?
CCOC(=O)CNC(=O)c1cccnc1Oc1ccc(Cl)cc1,6.8%,i,0.2%,8.7%,i,-5.3%
Cn1cc(C(=O)N/N=C/c2c(O)ccc3ccccc23)ccc1=O,5.17µM*,i,?,3.66µM*,?,?
CC1=Nc2cc(C(=O)NCCN3CCOCC3)ccc2Sc2c(C)ccc(C)c21,16.4µM*,18.4µM*,?,13µM*,14.6µM*,?
Cc1cccc2sc(N(Cc3cccnc3)C(=O)c3ccco3)nc12,-1.0%,nt,nt,-19.2%,nt,nt
COc1cc2nc3n(c(=O)c2cc1OC)-c1ncccc1C(=O)NC3Cc1ccccc1 (stereo unspecified),-10.2%,i,-4.7%,-29.0%,i,-2.5%
Fc1ccccc1-c1nc(N2CCN(c3cccc(Cl)c3)CC2)c2ccccc2n1,13µM*,i,nt,23.1µM*,?,nt
CCCc1ccc2oc(C(=O)NCCN3CCCC(C(N)=O)C3)c(C)c2c1 (stereo unspecified),?,i,-19.1%,?,i,-16.1%
CCn1cc(C(=O)NCc2ccc(C)cc2)c(=O)c2cc(S(=O)(=O)N(C)C)ccc21,?,i,1.9%,?,i,-1.4%
Cc1ccc(/C=N/NC(=O)c2ccccn2)s1,?,i,-14.1%,?,i,-2.0%
Cc1ccc(CNC(=O)c2c(O)nc3cc(C)ccn3c2=O)cc1,-6.0%,i,nt,-4.6%,i,nt

# Bioassay records deposited in PubChem BioAssay by National Center for Advancing Translational Sciences (NCATS).
